Results filed as inconclusive are left out. Activity calls are given as the source filed them. Calls follow the shape of the full dose curve.
Legend:
[1] = molecular target: Acetylcholinesterase (Homo sapiens) (UniProt P22303); experiment: Acetylcholinesterase (AChE) small molecule antagonists: colormetric cell-based qHTS assay (AID 1347395); also: nearly all actives have a fitted effect of over 30% in size
Outline: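 Colorimetric read-out: DTNB detects thiocholine released when cellular AChE in SH-SY5Y cells hydrolyses acetylthiocholine. Cells attached overnight, received compound for 30 min at 37 C, then substrate mix for 90 min at 37 C.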

[2] = molecular target: Acetylcholinesterase (Homo sapiens) (UniProt P22303); experiment: Acetylcholinesterase (AChE) small molecule antagonists: enzyme-based qHTS assay (AID 1347397); conditions: Potency: AChE enzyme activity inhibition; outcome: AChE enzyme activity inhibition; also: nearly all actives have a fitted effect of over 55% in size
Outline: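 Recombinant human AChE, dispensed at 50 mU/mL, was preincubated with Tox21 10K compounds or DMSO vehicle for 30 min at room temperature. DTNB plus acetylthiocholine was then added, and thiocholine was measured colorimetrically after a further 10 min.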

[3] = molecular target: Acetylcholinesterase (Homo sapiens) (UniProt P22303); experiment: Acetylcholinesterase (AChE) small molecule antagonists: fluorescence cell-based qHTS assay (AID 1347398); conditions: Potency: AChE activity; outcome: AChE activity; also: nearly all actives have a fitted effect of over 50% in size
Outline: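 Human SH-SY5Y cells were plated overnight at 37 C, exposed to compound for 30 min at 37 C, 5% CO2, then given acetylthiocholine plus Thiolite Green for 40 min at room temperature; thiocholine fluorescence (Ex/Em 490/520 nm) reports endogenous AChE activity.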

[4] = molecular target: Acetylcholinesterase (Homo sapiens) (UniProt P22303); experiment: Acetylcholinesterase (AChE) small molecule antagonists: enzyme-based qHTS assay with human liver microsomes (AID 1347399); conditions: Potency: qHTS inhibition; outcome: qHTS inhibition; also: nearly all actives have a fitted effect of over 60% in size
Outline: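 Recombinant human AChE (50 mU/mL in the enzyme mix) and human liver microsomes (0.25 mg/mL final) were preincubated with compound and NADPH (0.25 mg/mL final) for 30 min at 37 C. Acetylthiocholine/DTNB was then added; thiocholine was read colorimetrically after 10 min at room temperature.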
% is scaled to controls: 0 for no effect and ±100 for the full control effect.

Sequence of Acetylcholinesterase (Homo sapiens) (P22303 whole entry, looked up): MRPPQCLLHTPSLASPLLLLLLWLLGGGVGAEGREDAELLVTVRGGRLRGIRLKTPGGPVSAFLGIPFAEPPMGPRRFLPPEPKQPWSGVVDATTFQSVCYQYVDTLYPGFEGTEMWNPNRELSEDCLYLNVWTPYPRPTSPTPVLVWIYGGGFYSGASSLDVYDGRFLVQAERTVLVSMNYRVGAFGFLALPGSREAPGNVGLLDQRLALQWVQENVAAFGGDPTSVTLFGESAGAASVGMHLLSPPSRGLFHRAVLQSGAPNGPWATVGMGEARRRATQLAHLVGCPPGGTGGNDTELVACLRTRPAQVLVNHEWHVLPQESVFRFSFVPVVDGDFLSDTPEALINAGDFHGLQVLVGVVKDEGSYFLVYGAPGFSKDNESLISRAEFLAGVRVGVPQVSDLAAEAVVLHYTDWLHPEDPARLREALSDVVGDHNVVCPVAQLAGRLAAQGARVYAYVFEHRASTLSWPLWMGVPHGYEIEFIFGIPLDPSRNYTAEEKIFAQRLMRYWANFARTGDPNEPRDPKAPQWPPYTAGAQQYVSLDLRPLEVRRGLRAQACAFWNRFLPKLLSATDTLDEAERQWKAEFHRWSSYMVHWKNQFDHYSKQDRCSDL

CCOC(=O)O[C@]1(C(=O)OCCl)CC[C@H]2[C@@H]3CCC4=CC(=O)C=C[C@]4(C)[C@H]3[C@@H](O)C[C@@]21C
inactive: Potency [1] | Potency [2] | Potency [3] | Potency [4]

Cl[Si](Cl)(c1ccccc1)c1ccccc1
inactive: Potency [1] | Potency [2] | Potency [3] | Potency [4]

CC1CC(O)CC(C)(C)C1 (stereo not given)
inactive: Potency [1] | Potency [2] | Potency [3] | Potency [4]

COc1ccccc1Oc1c(NS(=O)(=O)c2ccc(C(C)(C)C)cc2)nc(-c2ncccn2)nc1OCCO
inactive: Potency [1] | Potency [2] | Potency [3] | Potency [4]

COCCCN
inactive: Potency [1] | Potency [2] | Potency [3] | Potency [4]

CO[C@@]1(NC(=O)CSCC#N)C(=O)N2C(C(=O)O)=C(CSc3nnnn3C)CS[C@@H]21
inactive: Potency [1] | Potency [2] | Potency [3] | Potency [4]

CCCCCCCCCCCCCCCCC(=O)O
inactive: Potency [1] | Potency [2] | Potency [3] | Potency [4]

C/C=C/c1ccc(O)c(OC)c1
inactive: Potency [1] | Potency [2] | Potency [3] | Potency [4]

OC/C(Br)=C(\Br)CO
inactive: Potency [1] | Potency [2] | Potency [3] | Potency [4]

N#CCC(=O)O
inactive: Potency [1] | Potency [2] | Potency [3] | Potency [4]

COc1ccc(S(=O)(=O)Nc2nnc(CC(C)C)s2)cc1
inactive: Potency [1] | Potency [2] | Potency [3] | Potency [4]

c1ccc(CNc2ncnc3c2ncn3C2CCCCO2)cc1 (stereo not given)
inactive: Potency [1] | Potency [2] | Potency [3] | Potency [4]

COc1ccc2c(c1)c(CC(=O)OC/C=C(\C)CC/C=C(\C)CCC=C(C)C)c(C)n2C(=O)c1ccc(Cl)cc1
inactive: Potency [1] | Potency [2] | Potency [3] | Potency [4]

C=CCOCC(CO)(COCC=C)COCC=C
inactive: Potency [1] | Potency [2] | Potency [3] | Potency [4]

O=C(O)[C@H](O)[C@@H](O)[C@H](O[C@@H]1O[C@H](CO)[C@H](O)[C@H](O)[C@H]1O)[C@H](O)CO
inactive: Potency [1] | Potency [2] | Potency [3] | Potency [4]

CC(C)Cc1ccc(C(C)C(=O)O)cc1 (stereo not given)
inactive: Potency [1] | Potency [2] | Potency [3] | Potency [4]

CCCCCCCCCCCCI
inactive: Potency [1] | Potency [2] | Potency [3] | Potency [4]

CCOC(=O)C(=O)CCc1ccccc1
inactive: Potency [1] | Potency [2] | Potency [3] | Potency [4]

O=S(=O)(O)CO
inactive: Potency [1] | Potency [2] | Potency [3] | Potency [4]

CN(CCOc1ccc(CC2SC(=O)NC2=O)cc1)c1ccccn1 (stereo not given)
inactive: Potency [1] | Potency [2] | Potency [3] | Potency [4]

CC(O)COCC(C)O (stereo not given)
inactive: Potency [1] | Potency [2] | Potency [3] | Potency [4]

N#C[C@@H]1C[C@@H]2C[C@@H]2N1C(=O)[C@@H](N)C12CC3CC(CC(O)(C3)C1)C2
inactive: Potency [1] | Potency [2] | Potency [3] | Potency [4]

CCOc1ccc([N+](=O)[O-])cc1
inactive: Potency [1] | Potency [2] | Potency [3] | Potency [4]

C=C1C[C@H]2[C@@H]3C=C(C)C4=CC(=O)CC[C@]4(C)[C@H]3CC[C@]2(C)[C@@]1(OC(C)=O)C(C)=O
inactive: Potency [1] | Potency [2] | Potency [3] | Potency [4]

c1ccc(OCCOc2ccccc2)cc1
inactive: Potency [1] | Potency [2] | Potency [3] | Potency [4]

COc1cc2ncnc(Nc3cccc(Cl)c3)c2cc1OC
inactive: activity, negative = inhibition [1] 5.54% [at 23.6 µM] | activity change, negative = inhibition [2] -0.138% [at 23.6 µM] | activity change, negative = inhibition [3] 1.23% [at 23.8 µM] | activity change, negative = inhibition [4] 1.05% [at 23.6 µM]

CCC(C)(C)CC
inactive: Potency [1] | Potency [2] | Potency [3] | Potency [4]

O=C(N/N=C/c1ccc([N+](=O)[O-])o1)c1ccc(O)cc1
inactive: Potency [1] | Potency [2] | Potency [3] | Potency [4]

CC(=O)Nc1ccc(C)cc1
inactive: Potency [1] | Potency [2] | Potency [3] | Potency [4]

Nc1cc(S(=O)(=O)O)cc2cc(S(=O)(=O)O)cc(O)c12
inactive: Potency [1] | Potency [2] | Potency [3] | Potency [4]

Cc1cc(C)c(N)c(Cl)c1
inactive: Potency [1] | Potency [2] | Potency [3] | Potency [4]

NC(=O)NNC(N)=O
inactive: Potency [1] | Potency [2] | Potency [3] | Potency [4]

CCCCCCCCC
inactive: Potency [1] | Potency [2] | Potency [3] | Potency [4]

CCOc1cc(OCC)c(C(=O)CCC(=O)O)cc1OCC
inactive: Potency [1] | Potency [2] | Potency [3] | Potency [4]

CCCCCCn1c(=O)c2c(ncn2C)n(C)c1=O
inactive: Potency [1] | Potency [2] | Potency [3] | Potency [4]

NS(=O)(=O)c1cc2c(cc1Cl)NC(C1CC3C=CC1C3)NS2(=O)=O (stereo not given)
inactive: Potency [1] | Potency [2] | Potency [3] | Potency [4]

OCCN(CCO)c1ccccc1
inactive: Potency [1] | Potency [2] | Potency [3] | Potency [4]

CC(=O)Oc1cccc(O)c1
inactive: Potency [1] | Potency [2] | Potency [3] | Potency [4]

CCC1(c2ccccc2)C(=O)NCNC1=O
inactive: Potency [1] | Potency [2] | Potency [3] | Potency [4]

Cc1ccc(S(=O)(=O)NC2CCCCC2)cc1
inactive: Potency [1] | Potency [2] | Potency [3] | Potency [4]

COc1ccc(C#N)cc1
inactive: Potency [1] | Potency [2] | Potency [3] | Potency [4]

FC(F)(F)C(F)(F)C(F)(F)C(F)(F)C(F)(F)C(F)(F)C(F)(F)C(F)(F)C(F)(F)C(F)(F)F
inactive: activity, negative = inhibition [1] 0.771% [at 10.5 µM] | activity change, negative = inhibition [2] 1.63% [at 10.5 µM] | activity change, negative = inhibition [3] 1.44% [at 10.5 µM] | activity change, negative = inhibition [4] 1.12% [at 10.5 µM]

CC(=O)N1C[C@H](O)C[C@H]1C(=O)O
inactive: Potency [1] | Potency [2] | Potency [3] | Potency [4]

CCCCCCCCCCCC(=O)OC[C@@H](O)[C@H]1OC[C@H](OCCO)[C@H]1OCCO
inactive: Potency [1] | Potency [2] | Potency [3] | Potency [4]

CCCCCCCCCCCCCCCCCC(=O)OCC(CC)CCCC (stereo not given)
inactive: Potency [1] | Potency [2] | Potency [3] | Potency [4]

CC(C)(CCC(=O)O)C(=O)O
inactive: Potency [1] | Potency [2] | Potency [3] | Potency [4]

Nc1cc([N+](=O)[O-])ccc1O
inactive: Potency [1] | Potency [2] | Potency [3] | Potency [4]

CCCn1cnc2c1c(=O)n(CCCCC(C)=O)c(=O)n2C
inactive: Potency [1] | Potency [2] | Potency [3] | Potency [4]

C=C(C)[C@@H]1CC=C(C)CC1
inactive: Potency [1] | Potency [2] | Potency [3] | Potency [4]

CCCCS(=O)(=O)N[C@@H](Cc1ccc(OCCCCC2CCNCC2)cc1)C(=O)O
inactive: Potency [1] | Potency [2] | Potency [3] | Potency [4]

CC12CCC(CC1=O)C2(C)C (stereo not given)
inactive: Potency [1] | Potency [2] | Potency [3] | Potency [4]

CN(C)c1ccc(C2(c3ccc(N(C)C)cc3)OC(=O)c3cc(N(C)C)ccc32)cc1
inactive: Potency [1] | Potency [2] | Potency [3] | Potency [4]

Cc1cccc(N(C)C(=S)Oc2ccc3c(c2)C2CCC3C2)c1 (stereo not given)
inactive: Potency [1] | Potency [2] | Potency [3] | Potency [4]

CCC=O
inactive: Potency [1] | Potency [2] | Potency [3] | Potency [4]

Cc1cccc(C)c1NC(=O)c1ccc(N)cc1
inactive: Potency [1] | Potency [2] | Potency [3] | Potency [4]

c1ccc(CC2=NCCN2)cc1
inactive: Potency [1] | Potency [2] | Potency [3] | Potency [4]

CC(C)CC(C)CC(O)CC(C)C (stereo not given)
inactive: Potency [1] | Potency [2] | Potency [3] | Potency [4]

NCCN1CCNC1=O
inactive: Potency [1] | Potency [2] | Potency [3] | Potency [4]

CO[Si](OC)(OC)c1ccccc1
inactive: Potency [1] | Potency [2] | Potency [3] | Potency [4]

CCCCCCCCCCCCN1CCCC1=O
inactive: Potency [1] | Potency [2] | Potency [3] | Potency [4]

Source: PubChem BioAssay (Tox21)
